# Data published in PubChem BioAssay (NCATS).
# Records with an inconclusive call do not appear. A call without a number means that no potency is given here. A number with no mark means an inactive call. Calls of active or inactive are those of the source. Calls come from the whole dose curve; as a rule, active = well fitted curve in the direction sought with a large enough effect; inconclusive = small, poorly fitted or top-dose-only effect, or another doubt; inactive = no such curve, though single readings can be large; an effect the other way counts as inactive or inconclusive.
# How the values were obtained:
# [1] = test system: CRL-7250; assay: Cytotoxic Profiling of Annotated Libraries Using Quantitative High-Throughput Screening (AID 1296008); conditions: Five cell lines viability, CellTiter-Glo ATP luminescence, 48-72 h; max response: hits give low values; note: nearly all actives have a fitted effect of over 60% in size; note: potency is the fitted concentration of half-maximal effect
# Procedure, shortened: (§1)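 Cells exposed to compounds for 48 or 72 hr at 37 degrees Celsius. Viability read as ATP-coupled luminescence with CellTiter-Glo after 10 min at room temperature.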
# [2] = test system: HEK293; assay: as above; conditions: Five cell lines viability, CellTiter-Glo ATP luminescence, 48-72 h; max response: hits give low values
# Procedure, shortened: as §1
# [3] = test system: HaCat; assay: as above; conditions: Five cell lines viability, CellTiter-Glo ATP luminescence, 48-72 h; max response: hits give low values
# Procedure, shortened: as §1
# [4] = test system: KB-3-1; assay: as above; conditions: Five cell lines viability, CellTiter-Glo ATP luminescence, 48-72 h; max response: hits give low values
# Procedure, shortened: as §1
# [5] = test system: NIH3T3; assay: as above; conditions: Five cell lines viability, CellTiter-Glo ATP luminescence, 48-72 h; max response: hits give low values
# Procedure, shortened: as §1
# [6] = test system: HACAT; assay: qHTS assay to identify novel small-molecules to repurpose for Merkel cell carcinoma treatment (AID 1296009); conditions: MCC and control cell lines, CellTiter-Glo viability, 72 h; at 44.8 µM (top of the series) unless noted; note: nearly all actives have a fitted effect of over 60% in size
# Procedure, shortened: (§2)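 Cells were treated for 72 hr at 37 degree celsius with compounds in 8- or 11-point dose response. Viability was read by CellTiter-Glo luminescence, normalized to no-cell (cytotoxicity) and DMSO controls.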
# [7] = test system: MCC-13; assay: as above; conditions: MCC and control cell lines, CellTiter-Glo viability, 72 h; series mostly up to 46 µM
# Procedure, shortened: as §2
# [8] = test system: MCC-26; assay: as above; conditions: MCC and control cell lines, CellTiter-Glo viability, 72 h; series mostly up to 46 µM
# Procedure, shortened: as §2
# [9] = test system: MKL-2; assay: as above; conditions: MCC and control cell lines, CellTiter-Glo viability, 72 h; series mostly up to 46 µM
# Procedure, shortened: as §2
# [10] = test system: UISO; assay: as above; conditions: MCC and control cell lines, CellTiter-Glo viability, 72 h; series mostly up to 46 µM
# Procedure, shortened: as §2
# [11] = test system: WaGa; assay: as above; conditions: MCC and control cell lines, CellTiter-Glo viability, 72 h; series mostly up to 46 µM
# Procedure, shortened: as §2
# [12] = test system: C33A; assay: Primary qHTS to identify gynecologic anti-cancer compounds using libraries of approved drugs and bioactive compounds (AID 1345084); conditions: Gynecologic cancer cell panel viability, ATPlite luminescence, 48 h; series mostly up to 57.5 µM; note: nearly all actives have a fitted effect of over 55% in size
# Procedure, shortened: (§3)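 Luminescence from the ATPlite ATP-monitoring reagent indicates viable cell number; lower signal means cytotoxicity. Cells received compound 16 h after seeding and were exposed for 48 h across five concentrations.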
# [13] = test system: CASKI; assay: as above; conditions: Gynecologic cancer cell panel viability, ATPlite luminescence, 48 h; series mostly up to 57.5 µM
# Procedure, shortened: as §3
# [14] = test system: Es-2; assay: as above; conditions: Gynecologic cancer cell panel viability, ATPlite luminescence, 48 h; series mostly up to 57.5 µM
# Procedure, shortened: as §3
# [15] = test system: HeLa; assay: as above; conditions: Gynecologic cancer cell panel viability, ATPlite luminescence, 48 h; series mostly up to 57.5 µM
# Procedure, shortened: as §3
# [16] = test system: Hek293T; assay: as above; conditions: Gynecologic cancer cell panel viability, ATPlite luminescence, 48 h, control line for the selectivity index; series mostly up to 57.5 µM
# Procedure, shortened: as §3
# [17] = test system: MKL-1; assay: qHTS assay to identify novel small-molecules to repurpose for Merkel cell carcinoma treatment (AID 1296009); conditions: MCC and control cell lines, CellTiter-Glo viability, 72 h; series mostly up to 46 µM; note: nearly all actives have a fitted effect of over 60% in size
# Procedure, shortened: as §2
# [18] = test system: CAOV3; assay: Primary qHTS to identify gynecologic anti-cancer compounds using libraries of approved drugs and bioactive compounds (AID 1345084); conditions: Gynecologic cancer cell panel viability, ATPlite luminescence, 48 h; series mostly up to 57.5 µM; note: nearly all actives have a fitted effect of over 55% in size
# Procedure, shortened: as §3
# [19] = test system: NIH3T3; assay: qHTS assay to identify novel small-molecules to repurpose for Merkel cell carcinoma treatment (AID 1296009); conditions: MCC and control cell lines, CellTiter-Glo viability, 72 h; at 44.8 µM (top of the series) unless noted; note: nearly all actives have a fitted effect of over 60% in size
# Procedure, shortened: as §2
# [20] = test system: HEK293T; assay: as above; conditions: MCC and control cell lines, CellTiter-Glo viability, 72 h; at 44.8 µM (top of the series) unless noted
# Procedure, shortened: as §2
smiles,measurement,setting,value
O=C1CC2(CCCC2)CC(=O)N1CCCCN1CCN(c2ncccn2)CC1,outcome,[1],inactive
same,max response,[2],-2.12%
same,outcome,[3],inactive
same,max response,[4],-1.42%
same,max response,[5],-6.17%
same,outcome,[6],inactive
same,Potency,[7],inactive
same,Potency,[8],inactive
same,Potency,[9],inactive
same,Potency,[10],inactive
same,Potency,[11],inactive
same,Potency,[12],inactive
same,Potency,[13],inactive
same,Potency,[14],inactive
same,Potency,[15],inactive
same,Potency,[16],inactive
NC(=O)c1ncn([C@@H]2O[C@H](CO)[C@@H](O)[C@H]2O)c1O,max response,[1],-24.9%
same,max response,[2],3.19%
same,outcome,[3],inactive
same,max response,[4],8.08%
same,max response,[5],-1.25%
same,outcome,[6],inactive
same,Potency,[7],inactive
same,Potency,[8],inactive
same,Potency,[17],inactive
same,Potency,[9],inactive
same,Potency,[10],inactive
same,Potency,[11],inactive
same,Potency,[12],inactive
same,Potency,[18],inactive
same,Potency,[13],inactive
same,Potency,[14],inactive
same,Potency,[15],inactive
same,Potency,[16],inactive
CCn1cc(C(=O)O)c(=O)c2cc3c(cc21)OCO3,max response,[1],-16.9%
same,max response,[2],-14.3%
same,max response,[3],-9.91%
same,max response,[4],-12.7%
same,max response,[5],-23.3%
same,Potency,[7],inactive
same,Potency,[8],inactive
same,Potency,[17],inactive
same,Potency,[9],inactive
same,Potency,[10],inactive
same,Potency,[11],inactive
same,Potency,[12],inactive
same,Potency,[18],inactive
same,Potency,[13],inactive
same,Potency,[14],inactive
same,Potency,[15],inactive
same,Potency,[16],inactive
Cc1ccc(/C(=C\CN2CCCC2)c2ccccn2)cc1,max response,[1],0.263%
same,max response,[2],-16.2%
same,max response,[3],-3.07%
same,max response,[4],18.1%
same,max response,[5],1.95%
same,Potency,[7],inactive
same,Potency,[8],inactive
same,Potency,[17],inactive
same,Potency,[9],inactive
same,Potency,[10],inactive
same,Potency,[11],inactive
same,Potency,[12],inactive
same,Potency,[18],inactive
same,Potency,[13],inactive
same,Potency,[14],inactive
same,Potency,[15],inactive
same,Potency,[16],inactive
CC(=O)Nc1nnc(S(N)(=O)=O)s1,outcome,[1],inactive
same,max response,[2],3.96%
same,max response,[3],4.4%
same,max response,[4],1.55%
same,outcome,[5],inactive
same,Potency,[7],inactive
same,Potency,[8],inactive
same,Potency,[17],inactive
same,Potency,[9],inactive
same,outcome,[19],inactive
same,Potency,[10],inactive
same,Potency,[11],inactive
same,Potency,[12],inactive
same,Potency,[18],inactive
same,Potency,[13],inactive
same,Potency,[14],inactive
same,Potency,[15],inactive
same,Potency,[16],inactive
NCCCNCCSP(=O)(O)O,outcome,[1],inactive
same,max response,[2],-18.5%
same,outcome,[3],inactive
same,max response,[4],-4.63%
same,outcome,[5],inactive
same,outcome,[6],inactive [at 9.27 µM]
same,"activity change, negative = cytotoxicity",[7],18.6% [at 9.22 µM]
same,"activity change, negative = cytotoxicity",[8],11.5% [at 9.22 µM]
same,"activity change, negative = cytotoxicity",[17],15.3% [at 9.22 µM]
same,"activity change, negative = cytotoxicity",[9],7.98% [at 9.22 µM]
same,outcome,[19],inactive [at 9.27 µM]
same,"activity change, negative = cytotoxicity",[10],-0.378% [at 9.22 µM]
same,"activity change, negative = cytotoxicity",[11],14.2% [at 9.22 µM]
same,"activity change, negative = cytotoxicity",[12],4.43% [at 11.6 µM]
same,"activity change, negative = cytotoxicity",[18],4.48% [at 11.6 µM]
same,"activity change, negative = cytotoxicity",[13],0.847% [at 11.6 µM]
same,"activity change, negative = cytotoxicity",[14],6.18% [at 11.6 µM]
same,"activity change, negative = cytotoxicity",[16],-0.973% [at 11.6 µM]
CC(=O)Oc1cc(C(C)C)c(OCCN(C)C)cc1C,max response,[1],-7.06%
same,outcome,[2],inactive
same,max response,[3],3.27%
same,max response,[4],3.97%
same,outcome,[5],inactive
same,outcome,[20],inactive
same,Potency,[7],inactive
same,Potency,[8],inactive
same,Potency,[9],inactive
same,outcome,[19],inactive
same,Potency,[10],inactive
same,Potency,[11],inactive
same,Potency,[12],inactive
same,Potency,[18],inactive
same,Potency,[13],inactive
same,Potency,[15],inactive
same,Potency,[16],inactive
NC(N)=NC(=O)Cc1c(Cl)cccc1Cl,max response,[1],-2.41%
same,Potency,[2],8.41 µM (active)
same,max response,[3],-14.8%
same,max response,[4],6.63%
same,max response,[5],3.43%
same,Potency,[7],inactive
same,Potency,[8],inactive
same,Potency,[17],inactive
same,Potency,[9],inactive
same,Potency,[10],inactive
same,Potency,[11],inactive
same,Potency,[12],inactive
same,Potency,[18],inactive
same,Potency,[13],inactive
same,Potency,[14],inactive
same,Potency,[15],inactive
same,Potency,[16],inactive
Nc1c2c(nc3ccccc13)CCCC2O (stereo not given),max response,[1],-0.206%
same,outcome,[2],inactive
same,outcome,[3],inactive
same,max response,[4],-6.2%
same,max response,[5],4.53%
same,outcome,[6],inactive
same,outcome,[20],inactive
same,Potency,[7],inactive
same,Potency,[8],inactive
same,Potency,[17],inactive
same,Potency,[9],inactive
same,Potency,[11],inactive
same,Potency,[12],inactive
same,Potency,[18],inactive
same,Potency,[13],inactive
same,Potency,[14],inactive
same,Potency,[15],inactive
same,Potency,[16],inactive
Cc1scc2c1N(C(=O)CN1CCN(C)CC1)c1ccccc1NC2=O,max response,[1],-1.88%
same,max response,[2],-0.369%
same,outcome,[3],inactive
same,max response,[4],6.97%
same,max response,[5],-7.24%
same,outcome,[6],inactive
same,Potency,[7],inactive
same,Potency,[8],inactive
same,Potency,[9],inactive
same,Potency,[10],inactive
same,Potency,[11],inactive
same,Potency,[12],inactive
same,Potency,[18],inactive
same,Potency,[13],inactive
same,Potency,[14],inactive
same,Potency,[16],inactive
CN=C(NC#N)NCCSCc1nc[nH]c1C,outcome,[1],inactive
same,outcome,[2],inactive
same,outcome,[3],inactive
same,max response,[4],-9.62%
same,max response,[5],-0.832%
same,outcome,[6],inactive
same,outcome,[20],inactive
same,Potency,[7],inactive
same,Potency,[8],inactive
same,Potency,[17],inactive
same,Potency,[9],inactive
same,Potency,[10],inactive
same,Potency,[11],inactive
same,Potency,[12],inactive
same,Potency,[18],inactive
same,Potency,[13],inactive
same,Potency,[14],inactive
same,Potency,[15],inactive
same,Potency,[16],inactive
C[N+](C)(C)CCOC(=O)CCC(=O)OCC[N+](C)(C)C,max response,[1],1.65%
same,max response,[2],4.43%
same,outcome,[3],inactive
same,max response,[4],1.17%
same,outcome,[5],inactive
same,outcome,[6],inactive
same,Potency,[7],inactive
same,Potency,[8],inactive
same,Potency,[17],inactive
same,Potency,[9],inactive
same,outcome,[19],inactive
same,Potency,[10],inactive
same,Potency,[11],inactive
same,Potency,[12],inactive
same,Potency,[18],inactive
same,Potency,[13],inactive
same,Potency,[14],inactive
same,Potency,[15],inactive
same,Potency,[16],inactive
C[C@H](CS)C(=O)N1CCC[C@H]1C(=O)O,max response,[1],1.04%
same,max response,[2],-1.78%
same,max response,[3],2.06%
same,max response,[5],-6.68%
same,Potency,[7],inactive
same,Potency,[8],inactive
same,Potency,[9],inactive
same,Potency,[10],inactive
same,Potency,[11],inactive
same,Potency,[12],inactive
same,Potency,[18],inactive
same,Potency,[13],inactive
same,Potency,[14],inactive
same,Potency,[15],inactive
same,Potency,[16],inactive
